# In PubChem BioAssay (NCATS):
# Records with an inconclusive call do not appear. Active and inactive are the calls of the source. Calls follow the shape of the dose curve; as a rule, active = well fitted activation curve with a large enough effect; inconclusive = small, poorly fitted or top-dose-only effect; inactive = flat fitted curve, though single readings scatter.
# Assay: Validation screen for small molecules that induce DNA re-replication in MCF 10A normal breast cells (AID 463097); also: nearly all actives have a fitted effect of over 60% in size; as to re-replication induction: 0% is about no effect
# Conditions: MCF 10A cells, DNA re-replication phenotype imaging; series mostly up to 46.1 µM; re-replication induction: at the top concentration
# Outline: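 250 MCF 10A cells/well; compound pin-transferred; 48 hr, 37 C, 5% CO2; Hoechst 40 min; imaged 405/500-530 nm. Hits = more high-intensity nuclei.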
# Potency is read from the fitted curve at half-maximal effect.
SMILES,re-replication induction,Potency
Fc1cccc(/C=N/N=C/c2cccc(F)c2)c1,-6.56% (inactive),
CC(C)(C)c1ccc(S(=O)(=O)/C=C/C#N)cc1,,1120 nM (active)
CN[C@H](CC(C)C)C(=O)N[C@H]1C(=O)N[C@@H](CC(N)=O)C(=O)N[C@H]2C(=O)N[C@H]3C(=O)N[C@H](C(=O)N[C@H](C(=O)O)c4cc(O)cc(O)c4-c4cc3ccc4O)[C@H](O)c3ccc(c(Cl)c3)Oc3cc2cc(c3O[C@@H]2O[C@H](CO)[C@@H](O)[C@H](O)[C@H]2O[C@H]2C[C@](C)(N)[C@H](O)[C@H](C)O2)Oc2ccc(cc2Cl)[C@H]1O,0.939% (inactive),
CC(C)Cc1ccc([C@H](C)C(=O)O)cc1,-6.49% (inactive),
CC(=O)N[C@H](C(=O)O)C(C)(C)SN=O,-6.83% (inactive),
Cc1cc(NC(=O)Nc2ccc3c(ccn3C)c2)sn1,0.295% (inactive),
O=C(O)CC[C@@H](C(=O)O)N1C(=O)c2ccccc2C1=O,0.242% (inactive),
CN(C)CCC(c1ccc(Cl)cc1)c1ccccn1 (centres undefined),-2.96% (inactive),
C=CC(N)CCC(=O)O (centres undefined),2.02% (inactive),
CN(C)c1nc(N)c(C(=O)N=C(N)N)nc1Cl,-0.726% (inactive),
CN1CCc2cc(O)c(O)cc2C(c2ccccc2)C1 (centres undefined),-4% (inactive),
CCN1/C(=C/C(C)=O)Sc2ccc(OC)cc21,12.8% (inactive),
NCCNC(=O)c1ncsc1-c1cccc(F)c1,-3.74% (inactive),
CCCn1c(=O)c2[nH]c(-c3ccc(OCC(=O)NCCN)cc3)nc2n(CCC)c1=O,19.3% (inactive),
COc1ccc(/C=C/C(=O)Nc2ccccc2C(=O)O)cc1OC,4.51% (inactive),
O=C(O)[C@@H]1C[C@@H](C(=O)O)N1,-3.2% (inactive),
O=C1NC(O)=NC1(c1ccccc1)c1ccccc1,0.83% (inactive),
COc1cc(C(O)CO)ccc1OS(=O)(=O)O (centres undefined),-1.41% (inactive),
CC(C)(C)NCC(O)COc1nsnc1N1CCOCC1 (centres undefined),2.66% (inactive),
NO,-1.48% (inactive),
OC[C@H]1O[C@@H](n2cnc3c(NC4CCCCC4)ncnc32)[C@H](O)[C@@H]1O,-3.09% (inactive),
O=c1[nH]c2cc([N+](=O)[O-])c([N+](=O)[O-])cc2[nH]c1=O,-2.38% (inactive),
c1ccc(-c2ccccn2)nc1,-3.22% (inactive),
CCCCN1CCC(n2c(=O)[nH]c3ccccc32)CC1,2.7% (inactive),
O=C(O)CNC(=O)C(CS)Cc1ccccc1 (centres undefined),-2.83% (inactive),
O=C(O)c1cc(=O)c2ccccc2[nH]1,-2.94% (inactive),
Cn1c(=O)c2[nH]c(-c3ccccc3)nc2n(C)c1=O,-1.94% (inactive),
OCC1O[C@H](O)C(Cl)C(O)C1O (some centres undefined),-7.31% (inactive),
O=C(O)[C@@H]1C[C@H](C(=O)O)N1,-1.88% (inactive),
